Assay results published in PubChem BioAssay (Tox21).
“And” between values parts separate entries of the source, which are not always exact repeats. Identical values can stand only once. Inconclusive results are not listed. A call without a number means that no potency is given here. A structure can be active in one record and inactive in another. The source made the active and inactive calls. Unless noted, the call rests on the fitted dose curve; in most records, active means well fitted curve in the direction sought with a large enough effect in the repeat runs; inconclusive means weak or mixed curves; inactive means no such curve, though single readings can be large; an effect the other way counts as inactive or inconclusive.

Columns and labels:
[1] = qHTS assay to identify small molecule antagonists of the glucocorticoid receptor (GR) signaling pathway - cell viability counter screen (AID 720693); further: nearly all actives have a fitted effect of over 55% in size
[2] = qHTS assay for identifying genotoxic compounds that show differential cytotoxicity against isogenic chicken DT40 cell lines with known DNA damage response pathways - wild type cell line (AID 743012); further: nearly all actives have a fitted effect of over 60% in size; further: potency means the concentration at half of the fitted maximal effect
Method in brief: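 CellTiter-Glo luminescence readout of viability in wild type DT40 cells after 40 h compound exposure at 37 C/5% CO2; 300 cells/well; reagent incubated 30 min at room temperature before reading.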

[3] = qHTS assay for identifying genotoxic compounds that show differential cytotoxicity against isogenic chicken DT40 cell lines with known DNA damage response pathways - Rev3 mutant cell line (AID 743014); further: nearly all actives have a fitted effect of over 55% in size; further: potency means the concentration at half of the fitted maximal effect
[4] = qHTS assay for identifying genotoxic compounds that show differential cytotoxicity against isogenic chicken DT40 cell lines with known DNA damage response pathways - Rad54/Ku70 mutant cell line (AID 743015); further: nearly all actives have a fitted effect of over 60% in size; further: potency means the concentration at half of the fitted maximal effect
[5] = qHTS assay to identify small molecule antagonists of the androgen receptor (AR) signaling pathway - cell viability counter screen (AID 743033; further: nearly all actives have a fitted effect of over 45% in size)
[6] = qHTS assay to identify small molecule antagonists of the androgen receptor (AR) signaling pathway using the MDA cell line - cell viability counter screen (AID 743041; further: nearly all actives have a fitted effect of over 45% in size)
Method in brief: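 Viability read by CellTiter-Fluor fluorescence in the same wells as the antagonist screen, added after 15.5 h of a 16 h, 37C exposure. Human breast carcinoma MDA-kb2 AR-luc cells, compounds co-dosed with agonist R1881.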

[7] = biological target: Androgen receptor (Homo sapiens) (UniProt P10275); test: qHTS assay to identify small molecule antagonists of the androgen receptor (AR) signaling pathway (AID 743035; active means well fitted inhibition curve with a large enough effect in the signal ratio in the repeat runs, not every such curve was filed as active; the % refers to the signal ratio; further: potency means the concentration at half of the fitted maximal effect)
Chain of Androgen receptor (Homo sapiens) (P10275 whole entry, looked up): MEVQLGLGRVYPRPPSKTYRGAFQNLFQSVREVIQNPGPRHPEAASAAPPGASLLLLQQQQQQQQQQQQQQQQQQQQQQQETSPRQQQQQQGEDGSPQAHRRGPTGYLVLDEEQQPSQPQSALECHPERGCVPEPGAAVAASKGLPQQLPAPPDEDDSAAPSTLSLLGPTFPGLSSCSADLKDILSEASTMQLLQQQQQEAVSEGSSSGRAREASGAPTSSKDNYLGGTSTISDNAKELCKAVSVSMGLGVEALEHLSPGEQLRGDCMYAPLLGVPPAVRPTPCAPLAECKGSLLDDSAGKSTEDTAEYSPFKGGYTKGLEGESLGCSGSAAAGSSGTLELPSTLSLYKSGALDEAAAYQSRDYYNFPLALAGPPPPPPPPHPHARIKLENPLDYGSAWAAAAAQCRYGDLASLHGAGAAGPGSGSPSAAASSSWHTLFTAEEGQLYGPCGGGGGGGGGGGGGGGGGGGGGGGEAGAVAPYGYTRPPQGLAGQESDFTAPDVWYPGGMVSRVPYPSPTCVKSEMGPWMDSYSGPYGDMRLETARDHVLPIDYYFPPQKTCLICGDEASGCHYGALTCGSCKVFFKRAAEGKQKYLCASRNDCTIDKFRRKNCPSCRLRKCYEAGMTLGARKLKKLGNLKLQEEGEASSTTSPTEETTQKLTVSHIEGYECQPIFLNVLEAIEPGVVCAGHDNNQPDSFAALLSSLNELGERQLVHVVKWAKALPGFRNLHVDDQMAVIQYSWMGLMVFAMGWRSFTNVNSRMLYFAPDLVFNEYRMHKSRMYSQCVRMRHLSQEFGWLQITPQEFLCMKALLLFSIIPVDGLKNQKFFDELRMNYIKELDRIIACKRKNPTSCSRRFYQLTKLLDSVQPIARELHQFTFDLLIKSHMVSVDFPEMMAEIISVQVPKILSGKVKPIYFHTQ
Method in brief: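 AR-bla HEK293 reporter cells; 4 h settle at 37C/5% CO2; compound + R1881 agonist, 16 h at 37C; LiveBLAzer B/G FRET substrate 2 h RT; fluorescence intensity read. qHTS format.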

[8] = biological target: Androgen receptor (Homo sapiens) (UniProt P10275); test: qHTS assay to identify small molecule agonists of the androgen receptor (AR) signaling pathway (AID 743036; active means well fitted activation curve with a large enough effect in the signal ratio in the repeat runs, with a control signal flat, not every such curve was filed as active; the % refers to the signal ratio)
Method in brief: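 Beta-lactamase under UAS control, stably integrated in HEK293 GripTite cells, reports receptor activation. After 16 h compound treatment, cells received FRET substrate for 2 h at room temperature before fluorescence reading.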

[9] = biological target: Androgen receptor (Homo sapiens) (UniProt P10275); test: qHTS assay to identify small molecule agonists of the androgen receptor (AR) signaling pathway using the MDA cell line (AID 743040; further: nearly all actives have a fitted effect of over 20% in size)
Method in brief: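 Luciferase agonist assay: 16 h compound exposure at 37C without CO2 in MDA-kb2 AR-luc cells, whose MMTV promoter responds to both AR and GR. Luminescence measured after 30 min room-temperature incubation with ONE-Glo.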

[10] = biological target: Androgen receptor (Homo sapiens) (UniProt P10275); test: qHTS assay to identify small molecule antagonists of the androgen receptor (AR) signaling pathway using the MDA cell line (AID 743042; further: nearly all actives have a fitted effect of over 55% in size)
Method in brief: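 Antagonist mode: compounds plus R1881 agonist added to MDA-kb2 AR-luc cells, incubated 16 h at 37C. Luciferase reporter luminescence quantified, with multiplexed CellTiter-Fluor readout for cell viability.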

| Compound | outcome [1] | Potency [2] | Potency [3] | Potency [4] | outcome [5] | outcome [6] | Potency [7] | outcome [8] | outcome [9] | outcome [10] |
| --- | --- | --- | --- | --- | --- | --- | --- | --- | --- | --- |
| CC(NC(C)(C)C)C(=O)c1cccc(Cl)c1 (stereo not drawn) | inactive | inactive | inactive and 23 µM (active) | inactive | inactive | inactive |  |  |  |  |
| Cc1ccc(N)cc1Cl | inactive | inactive | inactive | inactive | inactive | inactive |  |  |  |  |
| OCCN(CCO)CCO | inactive | inactive | inactive | inactive | inactive | inactive |  |  |  |  |
| Oc1ccccc1Cl | inactive | inactive | inactive | inactive | inactive | inactive |  |  |  |  |
| CC(=O)C=C(C)C | inactive | inactive | inactive | inactive | inactive | inactive |  |  |  |  |
| [N-]=[N+]=[N-] | inactive |  | inactive | inactive | inactive | inactive | inactive | inactive | inactive | inactive |
| CC1C=[C-]C=C1.[C-]#[O+].[C-]#[O+].[C-]#[O+].[Mn] | inactive | inactive | inactive | inactive | inactive | inactive |  |  |  |  |
| COC(=O)NC(=S)Nc1ccccc1NC(=S)NC(=O)OC | inactive | 61.1 µM (active) | 61.1 µM (active) |  | inactive | inactive |  |  |  |  |
| CCN(CC)c1ccccc1 | inactive |  | inactive | inactive | inactive | inactive | inactive | inactive | inactive | inactive |
| CC1OC(C)OC(C)O1 (stereo not drawn) | inactive | inactive | inactive | inactive | inactive | inactive |  |  |  |  |
| COC(=O)NS(=O)(=O)c1ccc(N)cc1 | inactive | inactive | inactive | inactive | inactive | inactive |  |  |  |  |
| c1ccc(-c2ccccc2)cc1 | inactive |  | inactive | inactive | inactive | inactive | inactive | inactive | inactive | inactive |
| CN(C)[C@@H]1C(=O)C(C(N)=O)=C(O)[C@@]2(O)C(=O)C3=C(O)c4c(O)cccc4[C@@](C)(O)[C@H]3C[C@@H]12 | inactive | inactive | inactive | inactive | inactive | inactive |  |  |  |  |
| O=C(NC(=O)c1c(F)cccc1F)Nc1cc(Cl)c(OC(F)(F)C(F)C(F)(F)F)cc1Cl (stereo not drawn) | inactive |  | 4.22 µM (active) | 5.96 µM (active) and 21.7 µM (active) | inactive | inactive | inactive | inactive | inactive |  |
| Cc1ccc([N+](=O)[O-])cc1C | inactive |  | inactive | inactive | inactive | inactive |  |  |  |  |
| CCNc1nc(NC(C)(C)C)nc(SC)n1 | inactive |  | 60.3 µM (active) | 54.5 µM (active) | inactive | inactive |  |  |  |  |
| c1cc2c3c(cccc3c1)CC2 | inactive |  | inactive | inactive and 61.1 µM (active) | inactive | inactive | inactive | inactive | inactive | inactive |
| c1ccc2c(c1)oc1ccccc12 | inactive | inactive | inactive | inactive | inactive | inactive |  |  |  |  |
| CC(C#N)CCC#N (stereo not drawn) | inactive | inactive | inactive | inactive | inactive | inactive |  |  |  |  |
| C1CN2CCN1CC2 | inactive | inactive | inactive | inactive | inactive | inactive |  |  |  |  |

| Compound | outcome [1] | Potency [2] | Potency [3] | Potency [4] | outcome [5] | outcome [6] | Potency [7] | outcome [8] | outcome [9] | outcome [10] |
| --- | --- | --- | --- | --- | --- | --- | --- | --- | --- | --- |
| Cc1cccc([N+](=O)[O-])c1 | inactive |  | inactive | inactive | inactive | inactive |  |  |  |  |
| CCCCN(CC)C(=O)SCCC | inactive |  | inactive | inactive | inactive | inactive | inactive | inactive | inactive | inactive |
| CC(C)NC(=O)N1CC(=O)N(c2cc(Cl)cc(Cl)c2)C1=O | inactive | inactive | 54.5 µM (active) |  | inactive | inactive |  |  |  |  |
| CCCCN(CCCC)SN(C)C(=O)Oc1cccc2c1OC(C)(C)C2 | inactive | 30.6 µM (active) | 48.6 µM (active) | 30.6 µM (active) | inactive | inactive |  |  |  |  |
| CCc1cccc(C)c1N(C(=O)CCl)C(C)COC (stereo not drawn) | inactive | 40.8 µM (active) and 10.9 µM (active) | 16.2 µM (active) and 12.2 µM (active) | 45.8 µM (active) and 17.2 µM (active) | inactive | inactive |  |  |  |  |
| ClCc1cccnc1 | inactive |  | inactive | inactive | inactive | inactive |  |  |  |  |
| C[C@]12CC[C@H]3[C@@H](CC[C@@]45O[C@@H]4C(O)=C(C#N)C[C@]35C)[C@@H]1CC[C@@H]2O | inactive | inactive and 61.1 µM (active) | inactive and 27.3 µM (active) | 30.6 µM (active) | inactive | inactive |  |  |  |  |
| CN1C(=O)CN=C(c2ccccc2)c2cc(Cl)ccc21 | inactive | inactive | inactive |  | inactive | inactive |  |  |  |  |
| CCCCCCCCCl | inactive | inactive | inactive | inactive | inactive | inactive |  |  |  |  |
| Clc1cccc(Cl)c1Cl | inactive | inactive | inactive | inactive | inactive | inactive |  |  |  |  |
| O=[N+]([O-])c1ccc([As](=O)(O)O)cc1 | inactive | inactive | inactive | inactive | inactive | inactive |  |  |  |  |
| CCCN(CCC)N=O | inactive | inactive | inactive | inactive | inactive | inactive |  |  |  |  |
| CN(C)N=O | inactive | inactive | inactive | inactive | inactive | inactive |  |  |  |  |
| CC(C)(C)C(O)(CCc1ccc(Cl)cc1)Cn1cncn1 (stereo not drawn) | inactive | 61.1 µM (active) | 61.9 µM (active) and 61.1 µM (active) | 69.4 µM (active) and 61.1 µM (active) |  | inactive |  |  |  |  |
| c1ccc2c(c1)Oc1ccccc1O2 | inactive |  | inactive | inactive | inactive | inactive |  |  |  |  |
| CC(C)=C[C@@H]1[C@@H](C(=O)OCc2coc(Cc3ccccc3)c2)C1(C)C | inactive | inactive and 27.3 µM (active) | inactive and 34.4 µM (active) |  | inactive | inactive |  |  |  |  |
| NCCc1ccc(O)cc1 | inactive | inactive | inactive | inactive | inactive | inactive |  |  |  |  |
| O=NN1CCCC1 | inactive | inactive | inactive | inactive | inactive | inactive |  |  |  |  |
| CCCC1COC(Cn2cncn2)(c2ccc(Cl)cc2Cl)O1 (stereo not drawn) |  |  |  |  |  |  | 49.9 µM (active) and 43.6 µM (active) | inactive | inactive |  |
